“And” between values parts separate entries of the source, which are not always exact repeats. Identical values can stand only once. Hit rate of the full screen: of about 290,000 compounds, about 3,000 (1%) were called active. The list comes from a sample in which actives are over-represented; it also holds similar structures and randomly drawn compounds. Values without a mark were called inactive. No stated cut-off is given here; in the data, active means inhibition mostly above about 36% (no sharp cut-off); inactive means mostly below about 34%.

The nature of this experiment: inhibition of NOD1-driven NF-kB reporter – cell-based, luminescence, uHTS, primary screen (AID 1578).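 Further: HEK-293T reporter cells stimulated with the NOD1 agonist gamma-tri-DAP.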 Conditions: NOD1-driven NF-kB luciferase reporter cells, at 4 µM, hits give high values. (In a reporter assay the amount or activity of a reporter protein is the signal.)
In the case of `O=c1c2ccccc2nc(-c2ccccc2)n1-c1ccccc1O`, the inhibition is -8.3%.

Turning to `C=C(C=O)C[C@@H]1C[C@H](O)C2OC3C[C@]4(C)OC5/C=C\CC6OC7C(CC=CCC6OC5CCCC4OC3CC2O1)OC1CC2OC3CC(=O)OC3C[C@@H](C)C[C@@]2(C)OC1C[C@@H]7C` (some centres not stated), the inhibition is 76% (active).

For the molecule `Cc1nc2cc(C(F)(F)F)ccc2n1C1CCN(Cc2nnnn2CCc2ccccc2)CC1`, the inhibition was -27.2%.

On to `O=C1NC(=O)N(CCc2ccc(F)cc2)C(=O)/C1=C/c1ccco1`, for which the inhibition is 10.2%.

With `CC(C)(C)c1cc([N+](=O)[O-])cc(C(C)(C)C)c1O`, the inhibition was 67.8% (active).

Consider `O=c1[nH]c(=O)n(Cc2ccccc2Cl)c(O)c1/C=C1/C=CC=N1`, for which the inhibition was 47.1% (active).

In the case of `Cc1cccnc1-n1c(-c2ccccc2)nc2ccccc2c1=O`, the inhibition is -2.5%.

Take `COc1ccc(CNCCc2c(C)[nH]c3ccc(OC(F)(F)F)cc23)c(OC)c1`: the inhibition was 5.5%.

As to `C=C(CO)CC1CC(O)[C@]2(C)OC3CC4OC5C[C@]6(C)O[C@]7(C)CCC8OC9C[C@]%10(C)OC%11C(C)=CC(=O)OC%11CC%10OC9C[C@@H](C)C8OC7CC6O[C@]5(C)C/C=C\C4OC3CC2O1` (some centres not stated), the inhibition was -6.2%.

On to `CN1CC(C(=O)c2ccc(Cl)cc2)C(c2ccccc2F)C1` (configuration not stated), for which the inhibition is -15.7%.

As for `COc1ccc(CCN(C)Cc2ccc(F)cc2F)cc1OC`, the inhibition is -4.5%.

Consider `O=C(Nc1ccc(C(F)(F)F)cc1)c1cccn(Cc2ccc3c(c2)OC(F)(F)O3)c1=O`, for which the inhibition was 59.7% (active).

`O=C(COc1ccccc1)NCCc1cnc[nH]1`: the inhibition was 3.5%.

For `COC(=O)C1=Nc2ccccc2/C1=C\c1c(O)n(-c2ccc(Br)cc2)c(=O)[nH]c1=O`, the inhibition was 56.2%.

As for `O=C(NCc1ccccc1)c1cccn(Cc2ccccc2)c1=O`, the inhibition is 2.3%.

Turning to `O=[N+]([O-])c1ccc(NC2CCN(Cc3ccccc3)CC2)c2ccncc12`, the inhibition was -6.9%.

For `COC(=O)C1CN(C#N)N(c2ccc(Cl)cc2)C12c1ccccc1-c1ccccc12` (configuration not stated), the inhibition was -10.3%.

`COc1ccc(CC2(CCc3ccncc3)C(=O)NC(=O)NC2=O)cc1`: the inhibition was -26.1%.

For the molecule `COc1cccc(Oc2coc3cc(OC(=O)N(C)C)ccc3c2=O)c1`, the inhibition is 6.2%.

For the molecule `CC1CCC(C(C)C)C(OC(=O)Cn2c(COc3ccccc3)[n+](C)c3ccccc32)C1` (configuration not stated), the inhibition was -12.8%.

As to `Cn1c(O)c(C=Nc2ccccc2-c2ccccc2)c(=O)n(C)c1=O`, the inhibition is -12.2%.

Turning to `CC12CC[C@H]3[C@@H](CCC4(O)C[C@H](O)CCC34/C=N/NC(=O)c3ccc(O)cc3)C1(O)CCC2C1=CC(=O)OC1` (some centres not stated), the inhibition is -7.5%.

As to `Cc1ccc(CN(Cc2ccccc2)C(=S)NCC(=O)N2CCC3(CC2)OCCO3)o1`, the inhibition is -33.5%.

As to `CC(=NCCCN1CCOCC1)c1c(O)n(-c2ccccc2C)c(=O)[nH]c1=O`, the inhibition was -51.5%.

Regarding `O=P(Nc1ccccc1)(Nc1ccccc1)Oc1ccccc1`, the inhibition is -0.3%.

Regarding `Cc1c(N=Nc2c(O)n(-c3ccc(Br)cc3)c(=O)[nH]c2=O)c(=O)n(-c2ccccc2)n1C`, the inhibition was -1.1%.

Turning to `COc1cc(CC2C(=O)N(C)C(=O)N(C)C2=O)ccc1OCc1ccccc1`, the inhibition was -15.9%.

Consider `Cc1cccc(C)c1NC(=O)c1cccn(Cc2ccc3c(c2)OC(F)(F)O3)c1=O`, for which the inhibition is 21.8%.

In the case of `O=C(Cn1nc(-c2ccc(Cl)cc2)ccc1=O)N1CCC2(CC1)OCCO2`, the inhibition is -21%.

Regarding `Cc1ccccc1-n1c(O)c(C=NCCN2CCOCC2)c(=O)[nH]c1=O`, the inhibition is -5.7%.

As to `O=C(Nc1ccc(Cl)cc1C(=O)c1ccccc1)c1ccc(Br)o1`, the inhibition is 37.5%.

Turning to `CC(C)c1ccc(N2C(=O)NC(=O)/C(=C/C=C/c3ccco3)C2=O)cc1`, the inhibition is 56.9%.

`COc1cc2c(cc1OC)-c1c(OC)c(OC)c(OC)c3ccnc(c13)C2=O`: the inhibition is 25.5%.

Take `CCc1ccccc1NC(=O)N1C[C@H]2C[C@@H](C1)c1cccc(=O)n1C2`: the inhibition was 54.5% (active).

In the case of `Cc1[nH]c2ccccc2c1C(=O)C(=O)N1CCC2(CC1)OCCO2`, the inhibition was -23.7%.

With `CCCC(C)n1[nH]c(=O)c2c1NC(=O)CSC2c1ccccc1` (configuration not stated), the inhibition was -4.2%.

In the case of `Cn1cnnc1Sc1cc(N2CCNCC2)ccc1[N+](=O)[O-]`, the inhibition was -17.2%.

Regarding `COc1ccc(N=Cc2c(O)n(C)c(=O)n(C)c2=O)cc1`, the inhibition was -13.4%.

With `CC1CCC[C@H](O)CCCCCc2cc(O)cc(O)c2C(=O)O1` (some centres not stated), the inhibition was -20.3% and 0.8%.

With `CC12CC[C@H]3[C@@H](CCC4(O)C[C@H](O)CCC34/C=N/NC(=O)c3ccccc3F)C1(O)CCC2C1=CC(=O)OC1` (some centres not stated), the inhibition is -9.8%.

Turning to `O=c1cccc2n1CC1CC2CN(Cc2c(F)cccc2Cl)C1` (configuration not stated), the inhibition was -7.2%.

Regarding `Cc1nn(Cc2ccccc2Cl)c(Cl)c1C(=O)OCC(=O)NCc1ccco1`, the inhibition is 2.8%.

As to `CCC(=NCCCn1ccnc1)c1c(O)n(-c2ccc(OC)cc2)c(=O)[nH]c1=O`, the inhibition was -8.6%.

As to `COc1cc2c(cc1OC)[C@@H]1C(=O)c3ccc4c(c3O[C@@H]1CO2)C[C@H](C(C)C)O4`, the inhibition is 58.9% (active).

Take `O=C(CN1CCCC1)Nc1ccc(Cl)cc1C(=O)c1ccccc1`: the inhibition is -5.6%.

As for `Cc1ccc(-n2c(O)c(/C=N/N3CCCCCC3)c(=O)[nH]c2=O)cc1C`, the inhibition was 1.1%.

Turning to `Cc1cccn2c(NCC3CCCO3)c(C(C)C)nc12` (configuration not stated), the inhibition is 2.9%.

As for `O=C(NC1(C(F)(F)F)Oc2ccc(Cl)cc2O1)N1CCC2(CC1)OCCO2` (configuration not stated), the inhibition was 5%.

As to `C[C@H]1O[C@@H](OC2CC[C@]3(C=O)[C@H]4CC[C@]5(C)[C@@H](C6=CC(=O)OC6)CC[C@]5(O)[C@@H]4CC[C@]3(O)C2)CC2OC(C)(C)OC21` (some centres not stated), the inhibition was 89.2% (active).

Regarding `COC(=O)C[C@]1(C(=O)OC)CN(C#N)N(c2ccc(Cl)cc2)C12c1ccccc1-c1ccccc12`, the inhibition is 91.6% (active).

As to `C=CCn1c(O)c(/C=C2/C=CC=N2)c(=O)[nH]c1=O`, the inhibition was -27.6%.

`COc1ccc(OC)c(NP(=O)(Oc2ccccc2)Oc2ccccc2)c1`: the inhibition was -6.6%.

As for `Cc1cc(C=C2C(=O)NC(=S)NC2=O)c(C)n1-c1ccc2c(c1)OCO2`, the inhibition is 104% (active).

`COC(=O)c1ccccc1NC(=O)N1C[C@@H]2C[C@@H](C1)c1cccc(=O)n1C2`: the inhibition is -15.8%.

As to `CCOP(=O)(OCC)c1cc(C)c(O)c(C(C)(C)C)c1`, the inhibition was -1.1%.

In the case of `CN1CCN(Cc2cc(C(C)(C)C)c(O)c(C(C)(C)C)c2)CC1`, the inhibition was 16.1%.

With `CC/C(=N\NC(=O)c1ccccc1)c1c(O)n(Cc2ccccc2)c(=O)[nH]c1=O`, the inhibition is 12.5%.

On to `O=C1NC(=O)N(CCc2ccc(F)cc2)C(=O)/C1=C/C=C/c1ccccc1`, for which the inhibition was 42.2% (active).

For the molecule `C=C(CC1CC(O)[C@]2(C)OC3CC4OC5C[C@]6(C)O[C@]7(C)CCC8OC9C[C@]%10(C)OC%11C(C)=CC(=O)OC%11CC%10OC9C[C@@H](C)C8OC7CC6O[C@]5(C)C/C=C\C4OC3CC2O1)C(=O)O` (some centres not stated), the inhibition is -18.2%.

Take `O=C1NC(=O)N(CCc2ccc(F)cc2)C(=O)/C1=C/c1cccs1`: the inhibition is 12.9%.

As to `CC(C)Sc1nnc([C@@H](N)Cc2c[nH]c3ccccc23)o1`, the inhibition is -2.5%.

As to `Cc1ccc(Cn2nc(C)c(C=O)c2Cl)cc1`, the inhibition was -42.4%.

For `CNS(=O)(=O)c1ccc(N=Cc2c(O)n(-c3cccc(C)c3)c(=O)[nH]c2=O)cc1`, the inhibition was -26.7%.

As to `CCOC(=O)c1[nH]ncc1CN1CCCC(C(=O)c2cccc(Cl)c2)C1` (configuration not stated), the inhibition was -5.2%.

`Cc1ccc(N2C(=O)NC(=O)/C(=C\C=C\c3ccco3)C2=O)cc1C`: the inhibition is 48.7%.

Turning to `CC(C)Oc1ccc(CCN)cc1Cl`, the inhibition was -19.6%.

As to `COc1cc2c(cc1OC)-c1c3c(cc4c1[C@@H](C2)N(C)CC4)OCO3`, the inhibition was -23.9%.

As to `CC(C)[C@]12O[C@H]1[C@@H]1O[C@]13[C@]1(O[C@H]1C[C@H]1C4=C(CC[C@@]13C)C(=O)OC4)[C@@H]2O`, the inhibition was 107% (active).

As to `O=[N+]([O-])c1ccccc1CNCCc1c[nH]c2ccccc12`, the inhibition was -15.3%.

`COc1cccc(C(=O)C2CN(C)CC2c2ccc(Cl)cc2)c1` (configuration not stated): the inhibition is -33.4%.

Turning to `CC(C)c1ccc(NC(=O)CCNC(=O)N2C[C@H]3C[C@@H](C2)c2cccc(=O)n2C3)cc1`, the inhibition was -6.2%.

Consider `CC(C)=CCc1c(O)cc2c(c1O)C(=O)CC(c1ccc(O)cc1)O2` (configuration not stated), for which the inhibition was 5.8%.

As for `O=c1[nH]c(=O)n(-c2ccccc2)c(O)c1/C=C1/C(c2ccccc2)=Nc2ccccc21`, the inhibition was 81.6% (active).

In the case of `O=C(CCc1ccc(O)cc1)N1C[C@H]2C[C@@H](C1)c1cccc(=O)n1C2`, the inhibition is 9.1%.

Regarding `Cc1nc2cc(C(F)(F)F)ccc2n1C1CCN(Cc2nnnn2Cc2ccc3c(c2)OCO3)CC1`, the inhibition was 62.6% (active).

Regarding `Clc1cccc(Cl)c1C1N2CCCN12` (configuration not stated), the inhibition was 8.1%.

In the case of `COc1ccc(S(=O)(=O)NC(CC(=O)N2CCC3(CC2)OCCO3)C(C)C)cc1` (configuration not stated), the inhibition is -3.9%.

What is called inhibition is the drop in the measured response relative to a control, in per cent.

These data come from PubChem BioAssay AID1578 (Sanford-Burnham Center for Chemical Genomics, 2009).
